In article PMC10726135, “HNF4α isoforms regulate the circadian balance between carbohydrate and lipid metabolism in the liver” one finds binding signal data, which are given here for 43 sequences.

Whole data set: some 18,000 sequences, median “log2 normalized intensity” near 0.39, cut for the highest 2% near 6.6. The full list was thinned out, with the highest values kept by preference.

The assay deals with T1, HNF4alpha2 (COS-7 nuclear extract) (Homo sapiens, UniProt P41235 1-474).
T1 sequence: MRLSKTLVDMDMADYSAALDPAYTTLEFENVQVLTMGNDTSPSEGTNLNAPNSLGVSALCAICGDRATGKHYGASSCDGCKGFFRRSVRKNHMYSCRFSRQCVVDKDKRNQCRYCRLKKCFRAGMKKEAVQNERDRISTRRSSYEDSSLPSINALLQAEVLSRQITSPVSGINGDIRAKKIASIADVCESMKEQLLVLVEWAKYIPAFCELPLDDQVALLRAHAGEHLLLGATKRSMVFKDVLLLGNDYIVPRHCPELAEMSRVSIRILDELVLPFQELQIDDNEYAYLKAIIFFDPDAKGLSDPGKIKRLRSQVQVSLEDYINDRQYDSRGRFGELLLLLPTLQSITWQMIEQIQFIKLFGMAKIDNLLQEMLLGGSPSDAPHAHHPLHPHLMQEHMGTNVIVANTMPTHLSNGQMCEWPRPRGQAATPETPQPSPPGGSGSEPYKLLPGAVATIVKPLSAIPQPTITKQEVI
In words: protein-binding microarray; COS-7 nuclear extract on double-stranded Agilent 4x180k PBM; binding buffer, salt, pH and temperature not given in the material; high values mean tight binding. Particulars: chain copies: 2; label: 3' end of strand 1 on the slide; dsDNA, one strand shown. The method in brief: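 COS-7 cells were transiently transfected by CaPO4 with an expression vector for a human HNF4α isoform, and nuclear extracts were prepared from them. The extracts were applied to a custom Agilent SurePrint G3 4x180k array of double-stranded ~60-nt oligonucleotides, with ~44,000 test sequences spotted in quadruplicate. An Agilent G2565CA scanner imaged bound HNF4α at 2-µm resolution. Binding signal is the background-corrected, normalized gProcessedSignal from Agilent software.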
For “ACCAGGGGGCAGAGTGAGCAGCACTTTTGGGCCTAGGGAGATTAGAGTATCGGTCGA”, the binding signal stood at -0.845 log2 normalized intensity.
In the case of “TTAGCTATCAGTGTTGACCTCTGGACCTCAGCCTAGGGAGATTAGAGTATCGGTCGA” it was 6.97 log2 normalized intensity.
In the case of “GCACTGATAAGCGTATTTCAACCTTTGATCGCCTAGGGAGATTAGAGTATCGGTCGA” it was 7.8 log2 normalized intensity; in that of “ATCTTGGGTTAGGCCTTTAGAGGATTTACTGCCTAGGGAGATTAGAGTATCGGTCGA”, -0.708 log2 normalized intensity; in that of “CCGGTTTGTTCCATGCCACAGAATCGCCCCGCCTAGGGAGATTAGAGTATCGGTCGA”, 2.6 log2 normalized intensity.
On to “CCTTATGACGGACAAAGGGCTCTCTCACCAGCCTAGGGAGATTAGAGTATCGGTCGA”, for which the binding signal was found to be -0.701 log2 normalized intensity.
For the sequence “GGGTGAAAGGGACTCATCTCCAAACGAGACGCCTAGGGAGATTAGAGTATCGGTCGA”, the binding signal came out at -0.986 log2 normalized intensity.
As for “GAAATGGTGGACTTTGTAGCTCAAACAGTCGCCTAGGGAGATTAGAGTATCGGTCGA”, the binding signal was 3.13 log2 normalized intensity.
As to “TTGAAAGTTTGGTGGACTTTGGCCGTGAAGGCCTAGGGAGATTAGAGTATCGGTCGA”, the binding signal was 6.79 log2 normalized intensity.
In the case of “CTTTAGCACCTTCATCCAAAGATGACCTTTGCCTAGGGAGATTAGAGTATCGGTCGA” it was 7.62 log2 normalized intensity; in that of “TCTCTGGCTTGATCCCTGAACTTTGCTCCCGCCTAGGGAGATTAGAGTATCGGTCGA”, 7.97 log2 normalized intensity; in that of “CCTAAATCTAAGCTGGACTTTGAACTTCATGCCTAGGGAGATTAGAGTATCGGTCGA”, 8.99 log2 normalized intensity.
In the case of “GGGCCAGCAAGAGGTGACCCCAGGGCAAAGGCCTAGGGAGATTAGAGTATCGGTCGA” it was 2.92 log2 normalized intensity; in that of “TTGGCTAAAGTCCAAATTCCTTGGAATACAGCCTAGGGAGATTAGAGTATCGGTCGA”, 3.12 log2 normalized intensity; in that of “GTCACCCTCCCCGCCACCCCCCAGAGGGCCGCCTAGGGAGATTAGAGTATCGGTCGA”, 6.08 log2 normalized intensity.
In the case of “GCCTTGCTGAGGAATTTGGACTTCAGCCCAGCCTAGGGAGATTAGAGTATCGGTCGA” it was 6.11 log2 normalized intensity; in that of “AGATCAGATGGGGTGAACTTTGGACCACATGCCTAGGGAGATTAGAGTATCGGTCGA”, 7.41 log2 normalized intensity.
As for “ATGGGATGACCTTTGAGCAATAGGAAATGGGCCTAGGGAGATTAGAGTATCGGTCGA”, the binding signal was 4.18 log2 normalized intensity.
Regarding “CTGGGATGAGATACCCATTCACATGACCTTGCCTAGGGAGATTAGAGTATCGGTCGA”, the binding signal was determined as 3.29 log2 normalized intensity.
For “CTGCCCTTCTGACCTCCCAGGGATACTGTGGCCTAGGGAGATTAGAGTATCGGTCGA”, the binding signal is 2.47 log2 normalized intensity.
“GGAGACCTGAAACTAGACCAAGAAGACTTTGCCTAGGGAGATTAGAGTATCGGTCGA”: the binding signal is -0.974 log2 normalized intensity.
The value for “CTAAGAGATTTGAATATGTACATGGACTTTGCCTAGGGAGATTAGAGTATCGGTCGA” was 6.19 log2 normalized intensity; that for “CCTTTGCACCAGAGATAATATGCTTACTTAGCCTAGGGAGATTAGAGTATCGGTCGA” was 0.0286 log2 normalized intensity.
In the case of “GTTAAAGTTGCCTGATGACAACTGAATGTGGCCTAGGGAGATTAGAGTATCGGTCGA” it was 0.26 log2 normalized intensity; in that of “GAGGGATTTTCAGTATACTGACTTATCAGGGCCTAGGGAGATTAGAGTATCGGTCGA”, 0.535 log2 normalized intensity.
Take “AGCAAAGGTCATCCTGGGCTACCGATATGAGCCTAGGGAGATTAGAGTATCGGTCGA”: the binding signal was 0.737 log2 normalized intensity.
On to “CCCTCCCCCCACTCAAAATAGGAGTTAAGGGCCTAGGGAGATTAGAGTATCGGTCGA”, for which the binding signal was found to be 2.45 log2 normalized intensity.
In the case of “AGGCTGGGGCCCCATCGACCTTTGCTCCCGGCCTAGGGAGATTAGAGTATCGGTCGA” it was 9.6 log2 normalized intensity; in that of “TTTTAAGGTCTGGCATTCTTTTTGACCTTTGCCTAGGGAGATTAGAGTATCGGTCGA”, 7.55 log2 normalized intensity; in that of “GCAAACCTACCTGAACTTTGCCCCAGAGGAGCCTAGGGAGATTAGAGTATCGGTCGA”, 5.9 log2 normalized intensity.
In the case of “CTTTGTTTACTTAACCTTTGATCATATGCAGCCTAGGGAGATTAGAGTATCGGTCGA” it was 5.18 log2 normalized intensity.
The value for “AGGGGTTACTAGTGAGTTGGACTTTGGACCGCCTAGGGAGATTAGAGTATCGGTCGA” was 11.6 log2 normalized intensity; that for “GGGCAAATCTGAGGTCAAAGCTGTCAGAGAGCCTAGGGAGATTAGAGTATCGGTCGA” was -0.198 log2 normalized intensity.
For “AAACAATGACCTCTGCACCCTTCCCTGAGTGCCTAGGGAGATTAGAGTATCGGTCGA”, the binding signal was 3.51 log2 normalized intensity.
Consider “ATCCACCCATCCAAAGGTCAGCAATCTCAAGCCTAGGGAGATTAGAGTATCGGTCGA”, for which the binding signal is 2.93 log2 normalized intensity.
Turning to “CAGAACAAAGTCCAGTAAGGACAGTTCCAGGCCTAGGGAGATTAGAGTATCGGTCGA”, the binding signal was found to be 2.29 log2 normalized intensity.
Regarding “GTCAAAACTTTGTTTGAGTTCCAAAGTCCAGCCTAGGGAGATTAGAGTATCGGTCGA”, the binding signal was 6.99 log2 normalized intensity.
In the case of “CTGTCACACTTGCCCTTTGCCCTCACTGGTGCCTAGGGAGATTAGAGTATCGGTCGA” it was 7.1 log2 normalized intensity; in that of “CCAGGGACTTTGAACACTTCTTTGTTACTTGCCTAGGGAGATTAGAGTATCGGTCGA”, 2.44 log2 normalized intensity.
In the case of “TATGCTCTCTCTCCACCTGGAGGGACTTTGGCCTAGGGAGATTAGAGTATCGGTCGA”, the binding signal is 2.59 log2 normalized intensity.
In the case of “GGGCAGGGTCAGAACCTGCCCATGACCTTTGCCTAGGGAGATTAGAGTATCGGTCGA”, the binding signal is 5.92 log2 normalized intensity.
In the case of “GCCCCCGCAGACCCAGTCTTAGGGACTAAGGCCTAGGGAGATTAGAGTATCGGTCGA” it was 3.86 log2 normalized intensity.
“GGGACTAGCCTTATCTCAGATGAGACTTTGGCCTAGGGAGATTAGAGTATCGGTCGA”: the binding signal was determined as 1.7 log2 normalized intensity.
